A number with no mark means an inactive call.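 The calls were made as follows: active = MAPPIT score above the 99th percentile of random reference set scores in the same batch; inactive = at or below it.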

In the supplement of paper PMC10105736 one finds MAPPIT interaction score data, which are given here for twelve molecules.

What all share (assay): MAPPIT interaction score (arbitrary units); higher = stronger binary interaction signal, active = hit call of the paper
Test [1] addresses CG17991. To be noted: MAPPIT configuration: N-C.
In test [2] the target is sina. Conditions: MAPPIT configuration: N-N; pair source set: screen_2.
Test [3] concerns the target CG17598. To be noted: MAPPIT configuration: N-N; pair source set: Lit-BM-16.
Test [4] has as its target CG17770. Conditions: pair source set: RRS.
Test [5] concerns the target CG17162. To be noted: MAPPIT configuration: N-C; pair source set: screen_4.
Test [6] has as its target park. To be noted: MAPPIT configuration: N-C; pair source set: screen_4.
The target of test [7] is CG1971. Conditions: MAPPIT configuration: N-N; pair source set: Curagen_high_conf.
For test [8], the target named is CG9986. To be noted: MAPPIT configuration: N-N; pair source set: Curagen_low_conf.
The target in test [9] is Mdr49. To be noted: MAPPIT configuration: N-N; pair source set: Lit-BS-16.
Test [10] deals with PAN3. Conditions: MAPPIT configuration: N-N; pair source set: Curagen_low_conf.
For test [11], the target named is CG2021. Conditions: MAPPIT configuration: N-N; pair source set: DPIM.
The target of test [12] is CG17217. To be noted: MAPPIT configuration: N-N; pair source set: Finley_Y2H.
Test [13] concerns the target PIG-T. Conditions: MAPPIT configuration: N-N; pair source set: DPIM.
For test [14], the target named is Prosalpha6T. Conditions: pair source set: Lit-BM-16.
Test [15] deals with Prosbeta3. Conditions: MAPPIT configuration: N-C; pair source set: Lit-BM-16.
For test [16], the target named is Rpt2. Conditions: pair source set: Lit-BM-16.
Test [17] deals with Rpt4. Conditions: pair source set: Lit-BM-16.
Test [18] has as its target CG17224. To be noted: MAPPIT configuration: N-N; pair source set: Finley_Y2H.
For test [19], the target named is CG2017. To be noted: MAPPIT configuration: N-N; pair source set: screen_1.
Test [20] deals with CG2199. Conditions: MAPPIT configuration: N-N; pair source set: Curagen_low_conf.
For test [21], the target named is Paics. Conditions: MAPPIT configuration: N-N; pair source set: DPIM.
Test [22] addresses CG1789. To be noted: MAPPIT configuration: N-N; pair source set: Finley_Y2H.
Test [23] has as its target Mnt. To be noted: pair source set: Lit-BM-16.
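Also: HEK293T cells with Epo stimulation, STAT-responsive firefly luciferase reporter, fold induction versus unstimulated cells divided by the larger fold induction of two negative controls lacking either bait or prey.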

B1: ben (protein)
chain: MSSLPRRIIKETQRLMQEPVPGINAIPDENNARYFHVIVTGPNDSPFEGGVFKLELFLPEDYPMSAPKVRFITKIYHPNIDRLGRICLDVLKDKWSPALQIRTILLSIQALLSAPNPDDPLANDVAELWKVNEAEAIRNAREWTQKYAVED
B1: the figures for the MAPPIT interaction score in test [1] (pair source set: screen_3) and in test [2] were 0.127 and 0.428, respectively.

B2: Rab2 (protein)
chain: MSYAYLFKYIIIGDTGVGKSCLLLQFTDKRFQPVHDLTIGVEFGARMITIDGKQIKLQIWDTAGQEAFRSITRSYYRGAAGALLVYDITRRETFNHLTTWLEDARQHSNSNMVIMLIGNKSDLDSRREVKKEEGEAFAREHGLVFMETSARTAANVEEAFINTAKEIYEKIQEGVFDINNEANGIKIGQQHSPTNPSLPGAGGAAGAANSGCC
As to B2, in test [3], the MAPPIT interaction score is 1.18.

B3: Rtf1 (protein)
chain: MGKRRTQSLIDSNSSDSDSESETNLESDLMSLAKKRKKPQTAAKSSSRSDSDSDWANNKAGAPSSKKKKRQKPSRDSSSSESNWDDDSQDERQPARQSPAQTQQEHKPPEQASQPAQLSEQEEGEVSDSDSDKSKSNSSSSGSDSSSSSSSSDSEFDDGFDDDLMGDDEDRRRLNGLSEKERETEIYKRIEQREIMRTRWEIERKLKLARRGEKNQEKSKNKGERAKKKKEKREKKARKAREAQAPLPTQASTSTLLDVEPKPSNEVRSASPLSTPALNRDAASTSAAVASIMPDDAASSAGVSDYFDHKERSKERKKNVEANKTDDKRSNAMALLKAKREGKAKREEEEAKRMAEKDRDDDKEELDSVSGCKSAVKLKASEIYSDDSGSSDWDEEEKPAGKRSRSNSSKASSESEDEEKAPQRPVFITTREDLNKLRLSRYKMERFVNLPIFESTVLNCFVRISIGNNGQKPVYRVAEIVGVVETGKIYSLGTTRTNRGLRLKHGTQERVFRLEFISNQEFTENEFNKWNEVCQQSHVQMPTIDLIAIKQNDIKKALNYEFKDEDVDKIVEEKNRFRNRPTNYAMKKTCLMKERDAAMLRGDYDIAQDLGQQIDELENRASELDKRRSHTLNLISYINDRNRKKNVEDAEKAILEEARANKGLKISDPFTRRITQPRMGFKGAKKDEDDMQLAPLPPPPPGKKRPNEAGTSSASVRSTDSKDYSLYSLHDFDIDLDVPLPVNTNSVPKPASKPAETVSKRSLNLEDYKKKRGLI
Take B3: the MAPPIT interaction score in test [4] (MAPPIT configuration: N-C) was 0.216; in test [4] (MAPPIT configuration: N-N), -0.281.

B4: TrxT (protein)
chain: MVYPVRNKDDLDQQLILAEDKLVVIDFYADWCGPCKIIAPKLDELAHEYSDRVVVLKVNVDENEDITVEYNVNSMPTFVFIKGGNVLELFVGCNSDKLAKLMEKHAGVYTDEAADVKAVHIDGECIVDLTAESSESDNDNNNVNEVSAHDENAVLEH
Regarding B4, in test [5], the MAPPIT interaction score was 1.51.

B5: CG5532 (protein)
chain: MPVDWFGYVYAATVAAGGIMGYAKAGSIPSLGAGLAFGALLGYGAHLNSQDTPRPLLQLGTSLFLAGLMGARWNRSGKLMPAGMVCMLSVAALVKNLATYNRYLMPAGTKAP
In the case of B5, the MAPPIT interaction score is 0.124 in [1] (pair source set: screen_4) and 0.413 in test [6].

B6: CG2678 (protein)
chain: MMHSAKNVCRTCMDETGTLVDIFANVRDPVLDEPEMSLSHILARCTERPVKRGDLLPQFICVSCVLAVQNAFRFKWQSEQSYQHFFRVLNQSGAPENQVHLAACNGDKNQIINQKMQLKSDRQQDTQQMTKTQKPDDDLSQKQTLQAKLQEGNIDGPPESFTLHPRKRTCRTEEQADMIPKEATRSTKMICDADGYYNCPHCSKRFCSQTQLRTHITDLCNRCPYCPRTYMQKSNLKRHLRNHLSKPAHKCFHCSKAFMRKDHLKRHLRTHDSDGPLSCSQCSAVFIEHVQLEIHRREHKQRPGSSKSESTKDPDSDDSDQAQDLKPKWTKNTFNGTCSIPPMLKPKPICDICQKKFSSVYALKRHMLTHNRQHHLKKCTYCSEEFKTEKHLKRHERGHMGDLFRCEFCSLVFVDVNYLRKHKKRIHSNNVIAM
As to B6, the MAPPIT interaction score was -0.147 in test [7], -0.191 in test [8], -0.0532 in [9] and -0.0312 in [10].

B7: MP1 (protein)
chain: MEPHFFFTVLWMLLMGTSSTYAQEIFGYCRTPDENSGTCINLRECGYLFELLQSEEVTEQDRRFLQASQCGYRNGQVLEKHFCFTNVQICCANSRMRNQQPQWGNHPQPTQTTKPTKRSGTKLLPMAPNCGENFGDRVVGGNETTKREFPWMALIEYTKPGNVKGHHCGGSLINHRYVLTAAHCVSAIPSDWELTGVRLGEWDASTNPDCTVGKNGRRDCNEPYVDYPVEERIPHPQYPGNSRDQLNDIALLRLRDEVQYSDFILPVCLPTLASQHNNIFLGRKVVVAGWGRTETNFTSNIKLKAELDTVPTSECNQRYATQRRTVTTKQMCAGGVEGVDSCRGDSGGPLLLEDYSNGNSNYYIAGVVSYGPTPCGLKGWPGVYTRVEAYLNWIENNVRA
As to B7, the MAPPIT interaction score in test [11] is -0.105.

B8: Prosalpha2 (protein)
chain: MATERYSFSLTTFSPSGKLVQLEYALAAVSGGAPSVGIIASNGVVIATENKHKSPLYEQHSVHRVEMIYNHIGMVYSGMGPDYRLLVKQARKIAQTYYLTYKEPIPVSQLVQRVATLMQEYTQSGGVRPFGVSLLICGWDNDRPYLYQSDPSGAYFAWKATAMGKNAVNGKTFLEKRYSEDLELDDAVHTAILTLKEGFEGKMTADNIEIGICDQNGFQRLDPASIKDYLASIP
As for B8, the MAPPIT interaction score in test [12] is 1.84; in test [13], 0.383; in [14] (MAPPIT configuration: N-C), 2.29; in test [14] (MAPPIT configuration: N-N), -0.206; in [15], 1.69; in test [16] (MAPPIT configuration: N-C), -1.15. The results for the MAPPIT interaction score in test [16] (MAPPIT configuration: N-N), in test [17] (MAPPIT configuration: N-C) and in test [17] (MAPPIT configuration: N-N) were 0.523, 0.723 and -0.155, respectively.

B9: Ddc (protein)
chain: MSHIPISNTIPTKQTDGNGKANISPDKLDPKVSIDMEAPEFKDFAKTMVDFIAEYLENIRERRVLPEVKPGYLKPLIPDAAPEKPEKWQDVMQDIERVIMPGVTHWHSPKFHAYFPTANSYPAIVADMLSGAIACIGFTWIASPACTELEVVMMDWLGKMLELPAEFLACSGGKGGGVIQGTASESTLVALLGAKAKKLKEVKELHPEWDEHTILGKLVGYCSDQAHSSVERAGLLGGVKLRSVQSENHRMRGAALEKAIEQDVAEGLIPFYAVVTLGTTNSCAFDYLDECGPVGNKHNLWIHVDAAYAGSAFICPEYRHLMKGIESADSFNFNPHKWMLVNFDCSAMWLKDPSWVVNAFNVDPLYLKHDMQGSAPDYRHWQIPLGRRFRALKLWFVLRLYGVENLQAHIRRHCNFAKQFGDLCVADSRFELAAEINMGLVCFRLKGSNERNEALLKRINGRGHIHLVPAKIKDVYFLRMAICSRFTQSEDMEYSWKEVSAAADEMEQEQ
Take B9: the MAPPIT interaction score in test [18] is 0.0861.

B10: bin3 (protein)
chain: MEKRLSDSPGDCRVTRSTMTPTLRLDQTSRQEPLPQQPDNGPAAAPGKSKSPTPLPGKSQAAQHHQFRAPQQQQGPKNRNKAWSKRQHKAGGKHNPSACVGASSGQAQSTGSSVIAATLLPTAASAHKADLENIQNIHNKNLTAGGGVNHHGNAGTAHHGGGGGAGAHHAAAGGHHHHHNTRLAQNAAAGGASGGGTIQMHKKMLRGHHHHVLCAGNNANHTCCLVTGCNGSSIGGVGVAGSGGATASAGGGGASCKEAQSCKDTSSLSGNSSIAGSAGAGNAVHYCCGRSKFFLPEKRLRKEVIVPPTKFLLGGNISDPLNLNSLQNENTSNASSTNNTPATTPRQSPITTPPKVEVIIPPNIHDPLHLLDPVDSMEYEKQLTSPMKRAGPGGGMLHHRQHHYRTRKNRKRRRFDSNNTSHAGDEGGVGSELTDEPPLPAATSSLAASPVAAPLNVGGSLLLSESAAPAPGETAEMGQQQEQAHVHSPQSASTTTTAAEMPTPTPTSAAAATATAEHKEQSAPAPTATSSPQRQQQHVAAAAEELPTPETSAAAETPAEEMLLSCSATSASLVASTLAERRASRDLRLDLSSTCYGVGGTGLSFGGSISSSVGSSFGGGGRKRKISESSTSQKSKKFHRHDAMDKIVSPVVPQPGAWKRPPRILQPSGARKPSTRRSTSVSESELLSPVEEQPPKQLPLIGVEIPRDDTPDLPDHGLGSPLSTTSGATSHTAGEQDSLAGVDISMGDTLGSGVVGKAPLTSSLMLEPAKIPPIKMLPKFRADGLKYRYGNFDRYVDFRQMNEFRDVRLQVFQRHVELFENKDILDIGCNVGHMTITVARHLAPKTIVGIDIDRELVARARRNLSIFVRIPKEEKLLEVKAEPTVDAKANIAVKDETSGAAHKKTRRGKRRRKVHQGIHHHHHHHHDLEQLQQQQKLNSLLVKPHEFFPISFPLTYGRIPRILSSSKSPNMLGNKNQFPANVFFRHTNYVLKDESLMASDTQQYDLILCLSVTKWIHLNFGDNGLKMAFKRMFNQLRPGGKLILEAQNWASYKKKKNLTPEIYNNYKQIEFFPNKFHEYLLSSEVGFSHSYTLGVPRHMNKGFCRPIQLYAKGDYTPNHVRWSDAYYPQTPYEAYRGIYATLPVHRMGGGGSSAGGSNSGHAQMLHLSSSSRSQNYDTPHYAGSASGSASCRQTPMYQPTYNPLETDSYQPSYDMEYLNHMYVFASPLYQTVWSPPASLRKSSSHTPVFGSVRDAELDGDGSGGGGSGGGSYHRHVYPPNDDTCSPNANACNAFNSIRDADTDDSNQLPGGSRRHVYATNCGESSSSPQVNHHDAVGEFVDGLMDDEQKSSTGGGTGGAAYCDLSDA
As to B10, the MAPPIT interaction score in test [19] was 0.262.

B11: Hel25E (protein)
chain: MADNDDLLDYEDEEQTETTAVENQEAPKKDVKGTYVSIHSSGFRDFLLKPEILRAIVDCGFEHPSEVQHECIPQAVLGMDILCQAKSGMGKTAVFVLATLQQLEPSDNNTCHVLVMCHTRELAFQISKEYERFSKYMPTVKVAVFFGGMAIQKDEETLKSGTPHIVVGTPGRILALIRNKKLNLKLLKHFVLDECDKMLEQLDMRRDVQEIFRSTPHGKQVMMFSATLSKDIRPVCKKFMQDPMEVYVDDEAKLTLHGLQQHYVNLKENEKNKKLFELLDVLEFNQVVIFVKSVQRCVALSQLLTEQNFPAIGIHRGMTQEERLNRYQQFKDFQKRILVATNLFGRGMDIERVNIVFNYDMPEDSDTYLHRVARAGRFGTKGLAITFVSDENDAKILNEVQDRFDVNISELPEEIDLSTYIEGR
B11: the MAPPIT interaction score in test [20] is -0.422; in test [21] it was 1.6.

B12: Max (protein)
chain: MSMSDDDRDIDIESDEDGDSDTGLGSSRHTNTANFTQAEKRAHHNALERRRRDHIKESFTNLREAVPTLKGEKASRAQILKKTTECIQTMRRKISENQKDIEEIKRQNNIIAKQIQALESSNGDQFSEFLSDEEVGSEEADDEDLDQDFSRRNKKMKTFHA
For the molecule B12, the MAPPIT interaction score in [22] was 0.0947; in [23] (MAPPIT configuration: N-C), 4.14 (active); in test [23] (MAPPIT configuration: N-N), 5.94 (active).
